# Measured values reported in ChEMBL document CHEMBL3988442, “University of Dundee, Small-Polar-MMV Screening Library” (2021).
# For some of these results: Potency and affinity values are given separately.
# Legend:
# Parameters in all cases: scale not given: direction of the effect not stated beside the values
# [1] = target: Protein translocase subunit SecA (Escherichia coli (strain K12)) (UniProt P10408); test: Assay to Identify E. coli SecA ATPase Inhibitors; format: functional; conditions: 30 µM
# [2] = target: T1, Ubiquitin-activating enzyme e1, putative (Leishmania donovani (strain BPK282A1)) (UniProt E9BSI1); test: Leishmania donovani Ubiquitin Activating Enzyme (LdE1); format: functional; conditions: 30 µM
# T1 sequence (whole entry): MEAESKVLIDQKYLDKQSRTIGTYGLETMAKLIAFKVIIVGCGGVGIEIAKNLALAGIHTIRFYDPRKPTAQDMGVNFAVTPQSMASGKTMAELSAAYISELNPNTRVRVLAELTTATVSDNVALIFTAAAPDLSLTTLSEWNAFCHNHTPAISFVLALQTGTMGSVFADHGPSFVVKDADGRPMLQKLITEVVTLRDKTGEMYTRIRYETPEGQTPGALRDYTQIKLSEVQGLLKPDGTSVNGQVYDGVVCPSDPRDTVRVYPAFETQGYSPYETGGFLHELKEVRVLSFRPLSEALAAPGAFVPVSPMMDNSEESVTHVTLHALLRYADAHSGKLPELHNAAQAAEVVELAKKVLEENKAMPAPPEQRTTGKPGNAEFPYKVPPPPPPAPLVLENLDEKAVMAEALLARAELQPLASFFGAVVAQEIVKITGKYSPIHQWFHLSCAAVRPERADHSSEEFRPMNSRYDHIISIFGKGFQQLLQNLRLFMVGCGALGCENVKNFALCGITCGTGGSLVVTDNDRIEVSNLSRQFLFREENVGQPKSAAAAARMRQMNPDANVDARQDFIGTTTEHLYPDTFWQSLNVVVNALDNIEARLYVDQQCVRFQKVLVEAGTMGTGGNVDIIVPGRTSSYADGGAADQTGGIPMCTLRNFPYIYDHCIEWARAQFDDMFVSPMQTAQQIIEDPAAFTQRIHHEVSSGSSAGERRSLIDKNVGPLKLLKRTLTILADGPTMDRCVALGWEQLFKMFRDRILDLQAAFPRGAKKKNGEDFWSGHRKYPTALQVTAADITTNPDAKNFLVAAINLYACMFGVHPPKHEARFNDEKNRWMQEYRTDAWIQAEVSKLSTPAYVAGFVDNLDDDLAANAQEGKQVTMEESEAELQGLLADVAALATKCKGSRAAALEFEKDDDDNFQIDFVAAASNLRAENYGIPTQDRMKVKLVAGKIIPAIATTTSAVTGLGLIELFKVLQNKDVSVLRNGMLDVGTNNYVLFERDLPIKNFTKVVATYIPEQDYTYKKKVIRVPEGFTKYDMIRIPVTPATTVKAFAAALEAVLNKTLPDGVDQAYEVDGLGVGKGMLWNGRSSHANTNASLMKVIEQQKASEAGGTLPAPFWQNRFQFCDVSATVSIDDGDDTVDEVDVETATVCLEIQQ
# [3] = target: AMP-activated protein kinase, AMPK (Homo sapiens) (UniProt P54646+O43741+P54619+Q9UGJ0+Q9Y478+Q13131+Q9UGI9); test: AMP-dependent Kinase enzyme assay. An in vitro enzyme assay that detects ADP turnover that is directly proportional to AMPK activity. This uses naive AMPK that is activated during the assay with MK-8722; format: functional; conditions: 30 µM
# [4] = target: Sialic acid-binding Ig-like lectin 9 (Homo sapiens) (UniProt Q9Y336); test: Hs-Siglec9 ALPHAscreen SOP 20170721; conditions: 10 µM
# [5] = tested on: Trypanosoma cruzi; test: Trypanosoma cruzi phosphomannomutase and mannose-1-phosphate guanylyltransferase assay; format: functional; conditions: 10 µM
# [6] = target: T2, Arginase-2, mitochondrial (Homo sapiens) (UniProt P78540); test: in vitro enzyme assay to detect the production of urea directly proportional to the activity of Arginase II; format: functional; conditions: 33.3 µM; also: in the data most compounds retested in dose-response had high values
# T2 sequence (whole entry): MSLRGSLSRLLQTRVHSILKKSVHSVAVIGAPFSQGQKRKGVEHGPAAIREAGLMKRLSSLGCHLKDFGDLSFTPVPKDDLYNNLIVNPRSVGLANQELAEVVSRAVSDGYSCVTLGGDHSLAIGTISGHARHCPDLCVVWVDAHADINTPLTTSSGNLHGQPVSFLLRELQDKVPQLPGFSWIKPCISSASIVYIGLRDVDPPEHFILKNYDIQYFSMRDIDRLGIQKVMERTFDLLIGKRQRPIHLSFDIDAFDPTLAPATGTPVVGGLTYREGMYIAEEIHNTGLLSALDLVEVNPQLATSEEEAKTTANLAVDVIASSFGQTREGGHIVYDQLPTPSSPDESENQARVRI
# [7] = target: T3, Proteasome subunit beta (Trypanosoma cruzi) (UniProt O96673); test: Trypanosoma cruzi proteasome chymotrypsin-like activity (TcProtChymo) assay.; also: in the data most compounds retested in dose-response had high values; format: functional; conditions: 9.37 µM
# T3 sequence (whole entry): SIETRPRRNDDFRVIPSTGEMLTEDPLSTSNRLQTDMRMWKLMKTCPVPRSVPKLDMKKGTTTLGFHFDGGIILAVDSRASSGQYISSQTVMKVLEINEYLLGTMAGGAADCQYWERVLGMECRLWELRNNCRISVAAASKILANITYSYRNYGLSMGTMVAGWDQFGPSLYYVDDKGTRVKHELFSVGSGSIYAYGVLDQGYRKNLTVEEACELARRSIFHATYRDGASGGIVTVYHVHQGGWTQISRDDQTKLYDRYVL
# [8] = organism: Homo sapiens; test: To identify inhibition of the IFN signalling (Jak-Stat) pathway via expression of an eGFP reporter gene under the control of an IFN-stimulated response element (ISRE) containing MxA promoter.; format: functional; conditions: 30 µM
# [9] = target: T4, Tyrosyl-tRNA synthetase, putative (Trypanosoma cruzi (strain CL Brener)) (UniProt Q4DSP6); test: Trypanosoma cruzi tyrosyl tRNA synthetase (TcYRS) _High Tyrosine SOP; format: functional; conditions: 30 µM; also: in the data most compounds retested in dose-response had high values
# T4 sequence (whole entry): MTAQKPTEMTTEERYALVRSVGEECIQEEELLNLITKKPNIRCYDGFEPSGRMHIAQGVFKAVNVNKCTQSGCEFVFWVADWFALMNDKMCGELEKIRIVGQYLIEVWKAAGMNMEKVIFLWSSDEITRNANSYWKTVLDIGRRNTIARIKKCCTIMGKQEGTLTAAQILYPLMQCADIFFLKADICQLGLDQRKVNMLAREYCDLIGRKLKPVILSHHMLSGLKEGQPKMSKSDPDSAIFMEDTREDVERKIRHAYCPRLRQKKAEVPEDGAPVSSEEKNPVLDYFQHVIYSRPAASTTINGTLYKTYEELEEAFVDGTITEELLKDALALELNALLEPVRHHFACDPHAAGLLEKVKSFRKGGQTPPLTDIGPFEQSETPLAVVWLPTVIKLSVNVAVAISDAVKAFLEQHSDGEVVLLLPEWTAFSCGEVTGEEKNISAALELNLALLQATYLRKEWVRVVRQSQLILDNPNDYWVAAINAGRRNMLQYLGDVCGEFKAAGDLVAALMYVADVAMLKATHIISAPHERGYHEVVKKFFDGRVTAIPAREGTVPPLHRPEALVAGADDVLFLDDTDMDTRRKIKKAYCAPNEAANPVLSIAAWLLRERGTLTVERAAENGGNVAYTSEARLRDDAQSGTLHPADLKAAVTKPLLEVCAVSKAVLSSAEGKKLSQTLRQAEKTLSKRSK
# [10] = target: T4, Tyrosyl-tRNA synthetase, putative (Trypanosoma cruzi (strain CL Brener)); test: Trypanosoma cruzi tyrosyl tRNA synthetase (TcYRS) SOP; format: functional; conditions: 30 µM
# [11] = target: Chromo domain-containing protein 1 (Saccharomyces cerevisiae (strain ATCC 204508 / S288c) (Baker's yeast)) (UniProt P32657); test: ScCHD-1 Enzyme Inhibition Assay; format: functional; conditions: 30 µM; also: in the data most compounds retested in dose-response had high values
# Chain of Chromo domain-containing protein 1 (Saccharomyces cerevisiae (strain ATCC 204508 / S288c) (Baker's yeast)) (P32657 whole entry, the tested form may be a part): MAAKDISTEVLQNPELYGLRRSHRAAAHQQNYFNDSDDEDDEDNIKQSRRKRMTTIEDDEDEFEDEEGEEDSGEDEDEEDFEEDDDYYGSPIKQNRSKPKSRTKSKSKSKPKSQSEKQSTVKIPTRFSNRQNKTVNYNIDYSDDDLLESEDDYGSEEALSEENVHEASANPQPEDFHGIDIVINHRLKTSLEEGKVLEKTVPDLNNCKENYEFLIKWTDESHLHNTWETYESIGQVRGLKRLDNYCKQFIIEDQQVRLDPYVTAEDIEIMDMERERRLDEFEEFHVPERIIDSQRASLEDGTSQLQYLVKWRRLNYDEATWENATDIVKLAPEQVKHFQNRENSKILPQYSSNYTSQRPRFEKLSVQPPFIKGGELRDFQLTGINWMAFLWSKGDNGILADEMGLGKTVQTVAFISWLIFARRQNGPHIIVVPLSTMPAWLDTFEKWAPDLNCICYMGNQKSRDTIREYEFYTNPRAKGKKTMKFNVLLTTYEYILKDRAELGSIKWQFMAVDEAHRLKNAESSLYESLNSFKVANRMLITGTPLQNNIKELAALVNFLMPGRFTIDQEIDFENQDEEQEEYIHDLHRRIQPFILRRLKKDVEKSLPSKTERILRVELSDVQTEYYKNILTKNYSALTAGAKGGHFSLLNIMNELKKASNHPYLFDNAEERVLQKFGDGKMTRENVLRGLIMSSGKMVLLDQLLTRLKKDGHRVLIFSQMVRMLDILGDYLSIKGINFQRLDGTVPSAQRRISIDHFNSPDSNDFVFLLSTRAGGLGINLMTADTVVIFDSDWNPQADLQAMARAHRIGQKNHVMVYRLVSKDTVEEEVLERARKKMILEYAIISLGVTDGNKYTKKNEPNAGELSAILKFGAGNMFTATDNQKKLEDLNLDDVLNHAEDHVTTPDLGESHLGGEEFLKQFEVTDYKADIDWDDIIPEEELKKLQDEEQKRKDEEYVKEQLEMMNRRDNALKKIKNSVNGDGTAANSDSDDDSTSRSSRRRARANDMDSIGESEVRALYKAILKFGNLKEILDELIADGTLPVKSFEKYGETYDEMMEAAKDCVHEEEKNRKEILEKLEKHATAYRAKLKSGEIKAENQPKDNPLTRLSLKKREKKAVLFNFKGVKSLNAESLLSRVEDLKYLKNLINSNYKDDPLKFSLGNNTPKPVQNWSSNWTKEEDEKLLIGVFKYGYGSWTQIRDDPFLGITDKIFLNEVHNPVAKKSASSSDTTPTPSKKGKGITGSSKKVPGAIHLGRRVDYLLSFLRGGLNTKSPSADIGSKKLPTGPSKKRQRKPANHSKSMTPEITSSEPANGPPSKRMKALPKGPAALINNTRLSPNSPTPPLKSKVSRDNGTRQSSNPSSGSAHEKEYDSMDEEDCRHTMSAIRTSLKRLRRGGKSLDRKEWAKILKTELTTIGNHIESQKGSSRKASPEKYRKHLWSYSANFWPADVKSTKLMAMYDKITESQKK
# Chain of Sialic acid-binding Ig-like lectin 9 (Homo sapiens) (Q9Y336 whole entry): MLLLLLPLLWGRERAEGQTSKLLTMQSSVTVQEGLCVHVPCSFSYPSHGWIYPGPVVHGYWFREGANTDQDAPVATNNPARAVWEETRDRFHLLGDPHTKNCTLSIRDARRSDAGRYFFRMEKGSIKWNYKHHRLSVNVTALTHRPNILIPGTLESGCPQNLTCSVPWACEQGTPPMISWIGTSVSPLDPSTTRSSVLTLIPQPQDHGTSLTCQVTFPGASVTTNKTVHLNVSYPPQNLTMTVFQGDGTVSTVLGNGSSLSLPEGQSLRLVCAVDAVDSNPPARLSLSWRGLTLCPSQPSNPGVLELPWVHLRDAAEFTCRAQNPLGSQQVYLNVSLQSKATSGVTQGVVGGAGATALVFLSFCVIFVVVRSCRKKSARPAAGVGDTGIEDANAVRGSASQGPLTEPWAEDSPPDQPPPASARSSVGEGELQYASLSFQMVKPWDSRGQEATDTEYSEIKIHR
# Chain of Protein translocase subunit SecA (Escherichia coli (strain K12)) (P10408 whole entry): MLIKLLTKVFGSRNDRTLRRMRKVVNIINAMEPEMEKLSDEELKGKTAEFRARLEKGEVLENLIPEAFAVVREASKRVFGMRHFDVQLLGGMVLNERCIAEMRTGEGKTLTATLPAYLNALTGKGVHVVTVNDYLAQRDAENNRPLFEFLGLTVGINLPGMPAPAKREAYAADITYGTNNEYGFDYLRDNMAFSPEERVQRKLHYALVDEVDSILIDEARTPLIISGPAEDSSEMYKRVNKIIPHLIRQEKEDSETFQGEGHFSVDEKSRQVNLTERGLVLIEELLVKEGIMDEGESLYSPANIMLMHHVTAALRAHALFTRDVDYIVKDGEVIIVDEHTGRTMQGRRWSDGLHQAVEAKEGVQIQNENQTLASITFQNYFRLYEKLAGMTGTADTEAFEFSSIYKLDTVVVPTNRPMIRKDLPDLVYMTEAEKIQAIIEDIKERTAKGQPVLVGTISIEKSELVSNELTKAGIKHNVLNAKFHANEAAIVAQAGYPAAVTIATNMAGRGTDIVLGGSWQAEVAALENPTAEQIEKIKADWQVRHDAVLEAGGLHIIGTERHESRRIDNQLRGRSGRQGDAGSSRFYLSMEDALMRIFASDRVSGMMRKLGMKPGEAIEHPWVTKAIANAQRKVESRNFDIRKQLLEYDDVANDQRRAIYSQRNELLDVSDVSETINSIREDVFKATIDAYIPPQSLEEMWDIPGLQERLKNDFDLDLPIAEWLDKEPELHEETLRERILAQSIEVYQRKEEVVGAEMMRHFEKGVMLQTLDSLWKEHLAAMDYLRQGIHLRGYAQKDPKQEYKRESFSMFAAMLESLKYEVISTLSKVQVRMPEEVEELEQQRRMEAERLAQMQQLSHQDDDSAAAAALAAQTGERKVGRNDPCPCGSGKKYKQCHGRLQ
compound,measurement,setting,value
CCOc1cc(C(=O)N2CCCC(c3noc(C)n3)C2)ccn1 (stereo not given),Percent Effect,[1],-5.03%
same,Percent Effect,[2],10.5%
same,Percent Effect,[3],-4.05%
same,Percent Effect,[4],13.6%
same,Percent Effect,[5],-2.15%
same,Percent Effect,[6],-1.08%
same,Percent Effect,[7],2.12%
same,Percent Effect,[8],-18.5%
same,Percent Effect,[9],5.42%
same,Percent Effect,[10],11.1%
same,Percent Effect,[11],-2.64%
CCn1cnnc1C1CCN(C(=O)c2cc3c(s2)CCC3)CC1,Percent Effect,[1],-5.61%
same,Percent Effect,[2],20.2%
same,Percent Effect,[3],-5.35%
same,Percent Effect,[4],8.78%
same,Percent Effect,[5],6.52%
same,Percent Effect,[6],-7.22%
same,Percent Effect,[7],20.2%
same,Percent Effect,[8],-5.6%
same,Percent Effect,[9],8.37%
same,Percent Effect,[10],21.5%
same,Percent Effect,[11],-4.66%
Cc1cnn(CC2CN(c3ncnc4ccsc34)CCO2)c1 (stereo not given),Percent Effect,[1],-2.74%
same,Percent Effect,[2],2.7%
same,Percent Effect,[3],4.84%
same,Percent Effect,[4],-10%
same,Percent Effect,[5],6.05%
same,Percent Effect,[6],-2.5%
same,Percent Effect,[7],19.7%
same,Percent Effect,[8],75.7%
same,Percent Effect,[9],11.9%
same,Percent Effect,[10],15.8%
same,Percent Effect,[11],-0.587%
Cc1nc(CN2CCCC(N(C)Cc3c(C)noc3C)C2)no1 (stereo not given),Percent Effect,[1],-2.99%
same,Percent Effect,[2],-15.6%
same,Percent Effect,[3],-0.475%
same,Percent Effect,[4],-1.55%
same,Percent Effect,[5],9.7%
same,Percent Effect,[6],-0.21%
same,Percent Effect,[7],16.6%
same,Percent Effect,[8],6.79%
same,Percent Effect,[9],1.91%
same,Percent Effect,[10],9.41%
same,Percent Effect,[11],-22.6%
N#Cc1ccccc1N1CCCN(C(=O)CCn2cccn2)CC1,Percent Effect,[1],-6.4%
same,Percent Effect,[2],15.2%
same,Percent Effect,[3],5.53%
same,Percent Effect,[4],0.749%
same,Percent Effect,[5],5.19%
same,Percent Effect,[6],-0.76%
same,Percent Effect,[7],6.8%
same,Percent Effect,[8],3.94%
same,Percent Effect,[9],5.42%
same,Percent Effect,[10],16.5%
same,Percent Effect,[11],-6.74%
